Screening data deposited in PubChem BioAssay by Broad Institute.
These entries were drawn from the full list.
aSyn 5UTR act: Activators via SNCA 5'UTR binding, MLPCN. alpha-synuclein 5'UTR reporter, activators screen. activity score, % (tested at 7.5 µM), hits read low. actives 7.1% (n = 300,000). AID 1814, 2009; in the data active = activity score below about -60%
A number is an active result; – = inactive.

SMILES | aSyn 5UTR act
Cc1c(/N=C(\[O-])Nc2ccc(Br)cc2)sn[n+]1C | –
CCOC(=O)c1cc(=O)n2c(nc3ccccc32)[nH]1 | -99.1
O=C(/C=C/c1ccccc1)N1CCC(c2ccccc2)C1 (stereo unspecified) | -82
Fc1ccc(CSc2nnc(-c3cccnc3)o2)cc1 | -64.9
C=CCc1c(C)nc(-c2ccccc2)nc1N/N=C(\C)c1ccc(N)cc1 | -69.2
Cc1cc(N2Cc3ccccc3C2)ccc1C=O | -96
O=C(NN=C1c2ccccc2-c2ccccc21)c1ccccn1 | -133.7
O=C(N/N=C/c1ccc(OC(=O)c2ccco2)cc1)c1ccccn1 | -123
CC(C)(CO)NC(=O)c1ccc2c(c1)C(=O)c1ccccc1-2 | -96.5
CCN(CC(=O)NCc1ccc(F)cc1)C(=O)c1ccc(COc2ccccc2)cc1 | -67
COc1ccc(-c2noc(CN(C)Cc3ccccc3)n2)c(OC)c1OC | -68.1
COc1ccccc1NC(=O)C(=O)N/N=C/c1cccs1 | -147.2
Cc1ccc(C(=O)/C=C/Nc2ccccc2C(N)=O)o1 | -199.8
O=C(N/N=C/C=C/c1ccccc1)c1ccccn1 | -166
COc1ccc2cc(-c3nc4ccccc4n3C)c(=O)oc2c1 | -209
Cc1cc(C)nc(Nc2ccc(C(=O)O)cc2)n1 | -157
O=C(Nc1nccs1)c1ccc(Br)s1 | -153
O=C(NCCc1ccccc1)c1ccncc1 | -145.7
O=C(/C=C/c1ccnc2ccccc12)c1cccs1 | -79.9
COc1ccccc1-c1noc(-c2ccccc2)n1 | -126.2
COC(=O)CCC(=O)Nc1nc(-c2ccccc2)cs1 | -65
CCOC(=O)c1ccc(NC(=O)C(CC)CC)cc1 | -98
COc1ccc(/C=N/NC(=O)c2ccc[nH]2)cc1 | -147
CCCOC1CCCN(C(=O)c2cc(COc3ccc(F)c(F)c3)on2)C1 (stereo unspecified) | -118
Cc1oc2cc3c(C(=O)N4CCCCC4)c(C)oc3cc2c1C(=O)N1CCCCC1 | -162.2
SMILES | aSyn 5UTR act
COc1ccc(CC(=O)N2CCC(c3ccccc3)C2)cc1 (stereo unspecified) | -65.3
CC(=O)Nc1ccc(/C=N/Nc2nc3ccccc3[nH]2)cc1 | -101
CCOC(=O)N1CCN(C(=O)c2cc(COc3c(F)cccc3F)on2)CC1 | -151
C/C(=N\O)c1ccc2c3c([nH]c2c1)CCCC3 | -80
CCCC(=O)Nc1nc2ccc(C(=O)OCC)cc2s1 | -135.8
Cc1occc1C(=O)Nc1ccc2ccccc2c1 | -128
CC(C)(C)c1ccc(NC(=O)COC(=O)C2=COCCO2)cc1 | -89.5
COc1ccc(Nc2c([N+](=O)[O-])ccc3c2=NC2(CCCCC2)N=3)cc1 | -64
Cn1cc(C(=O)Nc2ccccn2)c(=O)c2ccccc21 | -113.7
C/C(=N\NC(=O)c1cccs1)c1ccc2c(c1)OCO2 | -74
CCOC(=O)CNC(=O)c1sc(NC(=O)c2ccccc2F)nc1C | -151
CCOC(=O)c1c(C)[nH]c(C(=O)N/N=C\c2ccccc2O)c1C | –
CCCOc1ccc(C(=O)Nc2nc(C)c(Cc3ccc4c(c3)OCO4)s2)cc1 | -68.3
c1cncc(-c2nc(-c3ccc4c(c3)OCO4)cs2)c1 | -117.2
CCCCOC(=O)Nc1nc2ccc(OC)cc2s1 | -102.9
O=C(N/N=C/C(Br)=C/c1ccccc1)C(O)c1ccccc1 (stereo unspecified) | -74.3
CC(=O)c1ccc(OCc2cc(C(=O)NCCn3nc(C)cc3C)no2)cc1 | -68.5
Nc1ccc2nc(-c3ccccc3)cnc2c1 | -76.2
Cc1cccc(NC(=O)c2onc3c2CCCC3)n1 | –
O=C(Nc1ccc(Br)cc1)N1CCCCCC1 | -144.3
CS(=O)(=O)N1CCN(c2ccc(NC(=O)c3ccc(Br)o3)cc2)CC1 | -123
Oc1ccc(Nc2nc(-c3ccc(O)cc3)cs2)cc1 | -218.9
Cc1nc2ccccn2c1C(=O)Nc1ccc(Cl)cc1 | -159.6
Cc1ccc(NC(=O)c2cccc3ccccc23)cc1 | -90.8
O=C(c1ccccc1)c1c(O)nc(-c2ccccc2)n(-c2ccccc2)c1=O | -67.5
SMILES | aSyn 5UTR act
CCCC1CCC(c2nc(-c3cccnc3)no2)CC1 (stereo unspecified) | -166
CCOc1cccc2sc(N(CCCN(C)C)C(=O)c3ccc(S(=O)(=O)N4CCc5ccccc5C4)cc3)nc12 | –
CCOC(=O)c1ccc(N/C=C\C(=O)c2cccc(OC)c2)cc1 | -131
CCOC(=O)c1ccc(CSc2nnc(N)s2)cc1 | -73.6
CCc1ccc(C(=O)Nc2cc(C)on2)o1 | -112
CC1(C)N=C(N)N=C(N)N1c1ccc(OCCCOc2ccccc2)c(Cl)c1 | –
COc1ccc(-c2nc(SCc3ccccc3)n(C(=O)c3ccco3)n2)cc1 | -80.5
COc1cccc(NC(=O)c2ccc(NC(=O)C(C)(C)C)cc2)c1 | -189
O=C(O)c1cc(O)c2c(c1)C(=O)c1cc(O)cc(O)c1C2=O | -81
Cn1nnc(NC(=O)c2ccc(C(C)(C)C)cc2)n1 | -95
COc1cccc(NC(=O)c2ccc3snnc3c2)c1 | -105
COc1ccc(C(=O)Nc2nnc(-c3ccccc3)s2)cc1 | -189.4
Cn1nnc(NC(=O)c2ccc3ccccc3c2)n1 | -63
COC(=O)C1CCN(C(=O)/C=C/c2ccccc2)CC1 | -135
N#C/C(=C/c1ccc(N2CCOCC2)o1)c1ccc(Br)cc1 | -284
COCCN(C(=O)c1ccccc1F)c1nc(-c2ccc(OC)cc2)cs1 | -73
CCOC(=O)C1(CCOc2ccccc2)CCN(Cc2ccc(O)c(Cl)c2)CC1 | –
COc1ccc2cc(/C=C/C(=O)c3ccco3)c(Cl)nc2c1 | -78
CCOCCOC(=O)c1[nH]c2c(c1C)C(=O)CC(c1cccs1)C2 (stereo unspecified) | –
O=C(Nc1cc2c(cc1Br)OCCCO2)c1ccccc1 | -104.4
O=[N+]([O-])c1nn(-c2ccc3c(c2)OCCO3)n(O)c1=NC1CCCCC1 | -64
CCOc1ccc(-c2nc(CCl)cs2)cc1 | -70
O=C(/C=C/c1ccc(N2CCCCC2)c([N+](=O)[O-])c1)c1ccc(O)cc1 | -463.5
C/C(=N\N=c1/sc2ccccc2n1C)c1ccccn1 | -122
CCOc1ccc(OCc2ccc(C(=O)NCc3ccncc3)o2)cc1 | -67
SMILES | aSyn 5UTR act
CCOC(=O)Nc1cc(Br)c2c(c1)OCCO2 | -68
O=C(Nc1cccnc1)c1ccc(Oc2ccccc2)cc1 | -70
CNC(=O)C1CCN(S(=O)(=O)c2c(C)noc2/C=C/c2ccccc2F)CC1 | -69
O=C(Nc1cccc([N+](=O)[O-])c1)C(=O)N1CCCCC1 | -151
Cc1ccc(-c2nnc(-c3cccnc3)o2)cc1 | -113.1
Nc1ccc(C(=O)N/N=C/c2cn(Cc3cccc(F)c3)c3ccccc23)cc1 | –
COC(=O)c1c(C)[nH]c(/C=N/Nc2ccccc2)c1C | -71
CC(C)(C)SCCNC(=O)c1ccccc1 | -117
O=c1cccc2n1Cc1cc3ccccc3nc1-2 | -151.9
Cn1c(-c2ccc(F)cc2)cnc1SCC(=O)Nc1ccccc1N1CCOCC1 | -193
Cc1nc(NC(=O)c2ccc(OCC(C)C)cc2)sc1Cc1ccc2c(c1)OCO2 | -84.8
CCN(CC)c1ccc(CNc2ccc(Br)cn2)cc1 | -103
COc1ccc(NCc2nc3ccccc3n2CCOc2ccccc2)cc1 | -206.5
CCOc1ccc(N(CC(=O)Nc2ccccc2OCC)S(=O)(=O)c2c(C)noc2C)cc1 | –
COc1ccc(CCOC(=O)c2ccc(N)c([N+](=O)[O-])c2)cc1 | -73
